Screening data as filed in PubChem.
Gli-Sufu block = Gli-Sufu pathway antagonists, primary screen, luciferase luminescence, Sufu-KO-LIGHT cells, uHTS | Sufu-KO-LIGHT fibroblasts, Gli luciferase reporter luminescence | inhibition, % at 5 µM | 0.74% of 340,000 active | AID 588413, 2011;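 active means inhibition above about 55%, limit read from the data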
COUP-TFII inh = NR2F2 transcriptional activity inhibitors, primary screen, cell-based, luciferase reporter, HEK293T, luminescence; AID 686940, 2013; inhibition, % at 8.6 µM; 0.7% of 370,000 active; COUP transcription factor 2 (Homo sapiens), P24468; HEK293T NGFI-A luciferase reporter;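 active means inhibition above a per-plate cutoff, mean inhibition of test wells between control levels plus 3 SD, cut at about 38% in these data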;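 further: cells cotransfected with COUP-TFII expression vector driving the NGFI-A reporter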
LRH-1 inv ag = LRH-1 (NR5A2) inverse agonists, primary screen, cell-based, luminescence, HEK293T, StAR-luciferase reporter. inhibition, % at 3.6 µM. 0.13% of 360,000 active. Nuclear receptor subfamily 5 group A member 2 (Homo sapiens), O00482. LRH-1 transfected, 24 h;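 active means inhibition above the mean inhibition of all tested compounds plus 3 SD, cut at about 73% in these data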
SRC3 inh = SRC3 coactivator transcriptional activity inhibitors, primary screen, cell-based, luminescence | Nuclear receptor coactivator 3 (Homo sapiens), Q9Y6Q9 | HEK293 GAL4-SRC3 luciferase reporter | inhibition, % at 3.6 µM | 0.17% of 360,000 active | AID 588352, 2011;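 active means inhibition above a per-campaign cutoff, the mean of all compounds plus 3 SD, cut at about 60% in these data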;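 further: higher means less SRC3-driven luciferase light from the GAL4 reporter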
NCOA2 inhibitor = inhibition of GAL4-SRC2 driven luciferase reporter, primary screen, SRC2 inhibitor project, cell-based, luminescence. HEK293 GAL4-SRC2 luciferase reporter. inhibition, % at 9 µM. 0.17% of 370,000 active. AID 651957, 2012;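 active means inhibition above the mean inhibition of all tested compounds plus 3 SD, set per campaign, cut at about 52% in these data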
SRC1 inh = SRC1 coactivator transcriptional activity inhibitors, primary screen, cell-based, luminescence; 0.12% of 360,000 active; inhibition, % at 3.6 µM; AID 588354, 2011; Nuclear receptor coactivator 1 (Homo sapiens), Q15788; HEK293 GAL4-SRC1 luciferase reporter;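 active means inhibition above the campaign mean plus 3 SD, with each screening campaign given its own cutoff, cut at about 60% in these data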
Gal4-VP16 ctr = Gal4-VP16 luciferase reporter inhibitors, counter-screen for COUP-TFII antagonist project, cell-based, luminescence, HEK293; shares compounds with COUP-TFII inh; inhibition, % at 8.5 µM; 25% of 2,500 active; AID 687007, 2013; in the data active means inhibition above about 13%
COUP-TFII conf = NR2F2 transcriptional activity inhibitors, confirmation, cell-based, luciferase reporter, HEK293, triplicate | AID 687008, 2013 | 45% of 2,500 active | shares compounds with COUP-TFII inh | inhibition, % at 8.5 µM | HEK293 NGFI-A luciferase reporter, luminescence;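 active means mean inhibition over three repeats above a set limit taken from the earlier primary screen, cut at about 38% in these data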
Hits are given with their value. This is a sample that favours compounds with a hit; in the whole collection about 1.3% have one here.

Screening COC1=C[C@H](C(=O)NC2CCN(Cc3ccccc3)CC2)[C@@]2(C)Cc3ccccc3[C@H]2CC1=O returned COUP-TFII inh inactive and NCOA2 inhibitor inactive.
For COc1ccc(C2SCC(=O)N2CCc2ccc(OC)c(OC)c2)cc1 (stereo not drawn) the results were Gli-Sufu block inactive, COUP-TFII inh 43, LRH-1 inv ag inactive, SRC3 inh inactive, NCOA2 inhibitor inactive, SRC1 inh inactive, Gal4-VP16 ctr inactive and COUP-TFII conf inactive.
Screening CN(C)[C@H]1CCN(c2cccc3c2S(=O)(=O)N2CC[C@@H](C2)O3)C1 returned COUP-TFII inh inactive and NCOA2 inhibitor inactive.
Screening N#Cc1c(N)nc2c(c1-c1ccncc1)CCCCC2 returned Gli-Sufu block inactive, COUP-TFII inh inactive, LRH-1 inv ag inactive, SRC3 inh inactive, NCOA2 inhibitor inactive and SRC1 inh inactive.
Screening Cc1ccc(-c2nc(CS(=O)CC(=O)NCCCN3CCN(Cc4ccccc4)CC3)c(C)o2)cc1 (stereo not drawn) returned Gli-Sufu block inactive, COUP-TFII inh 41.1, LRH-1 inv ag inactive, SRC3 inh inactive, NCOA2 inhibitor inactive, SRC1 inh inactive, Gal4-VP16 ctr inactive and COUP-TFII conf inactive.
`CCOc1ccc(OCc2ccc(C(=O)NN)o2)cc1` gave Gli-Sufu block inactive, COUP-TFII inh inactive, LRH-1 inv ag inactive, SRC3 inh inactive, NCOA2 inhibitor inactive and SRC1 inh inactive.
Screening COc1ccc(N(C)S(=O)(=O)c2cccc(C(=O)Nc3nc4ccccc4[nH]3)c2)cc1 returned Gli-Sufu block inactive, COUP-TFII inh inactive, LRH-1 inv ag inactive, SRC3 inh inactive, NCOA2 inhibitor inactive and SRC1 inh inactive.
`CN(CC1CCCO1)S(=O)(=O)c1ccc(C(=O)Nc2nc3cc4c(cc3s2)OCO4)cc1` (stereo not drawn) gave Gli-Sufu block inactive, COUP-TFII inh 39, LRH-1 inv ag inactive, SRC3 inh inactive, NCOA2 inhibitor inactive, SRC1 inh inactive, Gal4-VP16 ctr inactive and COUP-TFII conf 78.
`CCc1ccccc1NC(=O)Nc1cccn(Cc2ccccc2F)c1=O` gave Gli-Sufu block inactive, COUP-TFII inh inactive, LRH-1 inv ag inactive, SRC3 inh inactive, NCOA2 inhibitor inactive and SRC1 inh inactive.
Screening CC(=O)c1c(C)[nH]c(C(=O)COc2cc(C)ccc2C(C)C)c1C returned Gli-Sufu block inactive, COUP-TFII inh 69, LRH-1 inv ag inactive, SRC3 inh inactive, NCOA2 inhibitor inactive, SRC1 inh inactive, Gal4-VP16 ctr inactive and COUP-TFII conf 66.
CCCCCCCCN1C(=O)[C@@H](CC(=O)NCCc2ccccc2OC)C[C@@]2(C(=O)OC)C1=C[C@H](C(C)C)O[C@@H]2C1CC1 was read as COUP-TFII inh inactive and NCOA2 inhibitor inactive.
`COc1cc(-c2coc3c(C(=O)NCc4ccc(OC)c(OC)c4)cccc23)ccc1O` gave COUP-TFII inh 66.6, LRH-1 inv ag inactive, SRC3 inh inactive, NCOA2 inhibitor inactive, SRC1 inh inactive, Gal4-VP16 ctr inactive and COUP-TFII conf 62.6.
`Cc1cc(NC(=O)C(C)C)ncc1NC(=O)c1ccccn1` gave Gli-Sufu block inactive, COUP-TFII inh inactive, LRH-1 inv ag inactive, SRC3 inh inactive, NCOA2 inhibitor inactive and SRC1 inh inactive.
CC(=Nc1ccc(Cl)cc1N)c1c(O)cc(C)oc1=O was read as COUP-TFII inh inactive and NCOA2 inhibitor inactive.
For O=[N+]([O-])c1cccc(NCCCN2CCC(C(O)(c3ccccc3)c3ccccc3)CC2)c1 the results were COUP-TFII inh inactive and NCOA2 inhibitor inactive.
COc1ccc2nc(NC(=O)C3CCN(S(=O)(=O)c4cccs4)CC3)sc2c1 was read as Gli-Sufu block inactive, COUP-TFII inh 47.7, LRH-1 inv ag inactive, SRC3 inh inactive, NCOA2 inhibitor inactive, SRC1 inh inactive, Gal4-VP16 ctr inactive and COUP-TFII conf inactive.
`O=C(c1ccoc1)N1CCCC(N2CCN(c3ccc(F)cc3)CC2)C1` (stereo not drawn) gave Gli-Sufu block inactive, COUP-TFII inh inactive, LRH-1 inv ag inactive, SRC3 inh inactive, NCOA2 inhibitor inactive and SRC1 inh inactive.
Cc1ccc2oc(/N=C(\N)NC(=O)C(C)(C)C)nc2c1 was read as Gli-Sufu block 75, COUP-TFII inh 93, LRH-1 inv ag 83, SRC3 inh 86, NCOA2 inhibitor 81, SRC1 inh 83, Gal4-VP16 ctr 88 and COUP-TFII conf 105.
`CC1CCN(c2ccc(-c3cccc(NC(=O)C(F)(F)F)c3)nn2)CC1` gave Gli-Sufu block inactive, COUP-TFII inh 41, LRH-1 inv ag inactive, SRC3 inh inactive, NCOA2 inhibitor inactive, SRC1 inh inactive, Gal4-VP16 ctr inactive and COUP-TFII conf inactive.
Screening CN1C(=O)/C(=C\c2ccccc2F)Sc2ccc(C(=O)NC3CCN(Cc4ccccc4)CC3)cc21 returned Gli-Sufu block inactive, COUP-TFII inh 41, LRH-1 inv ag inactive, SRC3 inh inactive, NCOA2 inhibitor inactive, SRC1 inh inactive, Gal4-VP16 ctr inactive and COUP-TFII conf inactive.
`C#Cc1ccc(CN2CCC(C(=O)Nc3ccc(Oc4ccccc4)nc3)CC2)cc1` gave Gli-Sufu block inactive, COUP-TFII inh 48.6, LRH-1 inv ag inactive, SRC3 inh inactive, NCOA2 inhibitor inactive, SRC1 inh inactive, Gal4-VP16 ctr inactive and COUP-TFII conf inactive.
C[C@H](O)[C@@H]1C(=O)N2CCc3c([nH]c4c(-c5ccc6c(c5)OCO6)cccc34)[C@@H]2C[C@@H]1N(C)C(=O)c1ccccc1F was read as COUP-TFII inh inactive and NCOA2 inhibitor inactive.
COc1cccc2c1C(=O)c1c(O)c3c(c(O)c1C2=O)C[C@@](O)(C(C)=O)C[C@@H]3O[C@H]1C[C@H](N)[C@H](O)[C@H](C)O1 was read as Gli-Sufu block inactive, COUP-TFII inh 54, LRH-1 inv ag 99, SRC3 inh 82, NCOA2 inhibitor inactive, SRC1 inh inactive, Gal4-VP16 ctr 28 and COUP-TFII conf 44.
`O=C(NC1CCCC1)C(c1ccccc1)n1c(CSCCOc2ccccc2)nc2ccccc21` (stereo not drawn) gave COUP-TFII inh 59, LRH-1 inv ag inactive, NCOA2 inhibitor 77, Gal4-VP16 ctr 46 and COUP-TFII conf 50.
